For 19 compounds, outcome and AC50 results are on record in PubChem BioAssay (EPA / NIEHS).

The target in test [1] is D(1A) dopamine receptor (Homo sapiens) (UniProt P21728). The experiment in a line: NVS_GPCR_hDRD1: NovaScreen (NVS) G Protein-Coupled Receptor Assay for human Dopamine Receptor D1 (DRD1) (AID 2283269). A digest of the protocol:
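Extracted HEK293 DRD1 is incubated 1 h with compound and a tritiated or iodinated radioligand, then filtered and counted. Screening runs 25 uM in duplicate with on-plate positive and negative controls.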

The target in test [2] is rat Monoamine Oxidase, MAO-B, Peripheral (MAOBP), Maob (gene 25750) (UniProt P19643). Nature of the test: NVS_ENZ_rMAOBP: NovaScreen (NVS) Enzymatic Assay for rat Monoamine Oxidase, MAO-B, Peripheral (MAOBP) (AID 2283242).
Test [3] concerns rat Monoamine Oxidase, MAO-A, Central (MAOAC), gene 29253. Nature of the test: NVS_ENZ_rMAOAC: NovaScreen (NVS) Enzymatic Assay for rat Monoamine Oxidase, MAO-A, Central (MAOAC) (AID 2283243).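 Also: potency refers to inhibition seen as signal drop below DMSO baseline.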 A digest of the protocol: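 Lysate-based radiometric enzyme assay using rat brain tissue; 1.5 h treatment; 25 uM single-point duplicate screen, concentration-response follow-up; loss of signal versus DMSO.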

Test [4] has as its target Adenosine receptor A1 (Bos taurus) (UniProt P28190). Nature of the test: NVS_GPCR_bAdoR_NonSelective: NovaScreen (NVS) G Protein-Coupled Receptor Assay for bovine Adenosine Receptor (AdoR), Non-selective Binding (AID 2283244). A digest of the protocol:
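Cell-free binding with membranes from bovine striatum: radioligand displaced by test chemical, read after 1 h by filtration and scintillation. Single-point 25 uM duplicate primary, 50 uM top concentration in follow-up curves, DMSO baseline.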

Test [5] concerns the target guinea pig Leukotriene D4 Receptor (LTD4), CYSLTR1 (gene 100135514) (UniProt Q2NNR5). The experiment in a line: NVS_GPCR_gLTD4: NovaScreen (NVS) G Protein-Coupled Receptor Assay for guinea pig Leukotriene D4 Receptor (LTD4) (AID 2283248). Summed up:
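Guinea pig lung membrane preparation; bound radioligand measured by filter scintillation after 1 h, loss of signal versus DMSO marking displacement. Compounds tested at 25 uM in duplicate, hits retested to max 50 uM.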

The test system of test [6] is guinea pig Leukotriene B4 Receptor (LTB4), gene 100379538. The experiment in a line: NVS_GPCR_gLTB4: NovaScreen (NVS) G Protein-Coupled Receptor Assay for guinea pig Leukotriene B4 Receptor (LTB4) (AID 2283247). A digest of the protocol: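 Membranes from guinea pig spleen incubated 2 h with radioligand and compound; bound counts measured by filtration and scintillation. Screened first at 25 uM in duplicate, then actives titrated to a 50 uM top concentration relative to DMSO.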

Test [7] has as its target human Serotonin, 5-Hydroxytryptamine Receptor 5A (5HT5A), HTR5A (gene 3361) (UniProt P47898). The experiment in a line: NVS_GPCR_h5HT5A: NovaScreen (NVS) G Protein-Coupled Receptor Assay for human Serotonin, 5-Hydroxytryptamine Receptor 5A (5HT5A) (AID 2283251). Summed up: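 Membranes from HEK293 cells, radioligand binding read by filtration and scintillation after 1 h. Single-concentration duplicate testing at 25 uM, then concentration-response for actives; positive-direction fitting relative to DMSO.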

Test [8] concerns the target human Adrenergic, Beta 1 Receptor (Adrb1), ADRB1 (gene 153) (UniProt P08588). Nature of the test: NVS_GPCR_hAdrb1: NovaScreen (NVS) G Protein-Coupled Receptor Assay for human Adrenergic, Beta 1 Receptor (Adrb1) (AID 2283258). A digest of the protocol:
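Membranes/protein extracted from human neuroepithelioma cells, radioligand competition binding read by filtration and scintillation 2 h post-dose. Single 25 uM duplicate screen, then concentration-response follow-up; DMSO as negative control.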

For test [9], the target named is human Adrenergic, Beta 3 Receptor (Adrb3), ADRB3 (gene 155) (UniProt P13945). The experiment in a line: NVS_GPCR_hAdrb3: NovaScreen (NVS) G Protein-Coupled Receptor Assay for human Adrenergic, Beta 3 Receptor (Adrb3) (AID 2283262). A digest of the protocol:
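A cell-free filter binding assay read by scintillation counting, with displacement of a specific radioligand measured after 1 hour. The receptor source was SK-N-MC extracts (cells pretreated with isoproterenol and 8-bromo-cAMP). Compounds were first tested at 25 uM in duplicate and then in concentration series.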

The target in test [10] is human Adenosine A1 Receptor (AdoRA1), ADORA1 (gene 134) (UniProt P30542). The experiment in a line: NVS_GPCR_hAdoRA1: NovaScreen (NVS) G Protein-Coupled Receptor Assay for human Adenosine A1 Receptor (AdoRA1) (AID 2283254). A digest of the protocol: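 Each chemical is first tested twice at 25 uM, actives later in dilution series, against a radioligand bound to human cortex membranes; after 1 h, filter-retained counts are compared with DMSO controls, lower signal indicating displacement.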

The target of test [11] is human Adenosine A2a Receptor (AdoRA2a), ADORA2A (gene 135) (UniProt P29274). Nature of the test: NVS_GPCR_hAdoRA2a: NovaScreen (NVS) G Protein-Coupled Receptor Assay for human Adenosine A2a Receptor (AdoRA2a) (AID 2283256). A digest of the protocol:
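HEK293-derived receptor preparation, radioligand displacement, 1.5 h, filtration + scintillation read. Loss of bound signal scored vs DMSO. Single-point 25 uM in duplicate first, then concentration-response for actives.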

Test [12] deals with guinea pig Opioid, Kappa 1 Receptor (OpiateK), OPRK1 (gene 100135587) (UniProt P41144). Nature of the test: NVS_GPCR_gOpiateK: NovaScreen (NVS) G Protein-Coupled Receptor Assay for guinea pig Opioid, Kappa 1 Receptor (OpiateK) (AID 2283252).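 Also: radioligand displacement from kappa opioid receptor in guinea pig cerebellar membranes; active means reduced radioligand binding relative to DMSO.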 Summed up:
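Radioligand competition binding using guinea pig cerebellum membrane fraction; 2 h exposure; filter radiodetection. Single concentration 25 uM (duplicate), follow-up concentration-response for actives.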

In test [13] the test system is bovine Angiotensin II Receptor Type 2 (AT2), gene 407157. Nature of the test: NVS_GPCR_bAT2: NovaScreen (NVS) G Protein-Coupled Receptor Assay for bovine Angiotensin II Receptor Type 2 (AT2) (AID 2283240). A digest of the protocol:
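Radioligand displacement on bovine cerebellar membranes, 1 hour incubation, filter-based scintillation counting; loss of signal vs DMSO. Duplicate single-point screen at 25 uM, then concentration-response to 50 uM maximum.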

Inconclusive results are not listed. Active and inactive are the calls of the source. The calls were made as follows: active = hit-call score of the fitted dose curve at least 0.9, where 1 is the maximum; inconclusive = response in the unintended direction; inactive = score below 0.9.

Chain of human Adenosine A2a Receptor (AdoRA2a), ADORA2A (gene 135) (P29274 whole entry, looked up): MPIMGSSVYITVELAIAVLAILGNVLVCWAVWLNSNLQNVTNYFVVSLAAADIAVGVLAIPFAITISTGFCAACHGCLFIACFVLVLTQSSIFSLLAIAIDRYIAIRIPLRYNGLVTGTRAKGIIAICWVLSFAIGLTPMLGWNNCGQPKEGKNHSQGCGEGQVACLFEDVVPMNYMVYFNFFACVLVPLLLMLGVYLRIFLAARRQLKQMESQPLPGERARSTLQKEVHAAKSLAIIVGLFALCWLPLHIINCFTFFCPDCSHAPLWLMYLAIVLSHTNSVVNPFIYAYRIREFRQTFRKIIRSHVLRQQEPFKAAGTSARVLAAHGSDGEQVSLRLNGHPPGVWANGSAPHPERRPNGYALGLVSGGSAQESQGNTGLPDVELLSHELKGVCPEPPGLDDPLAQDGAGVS
Chain of human Adenosine A1 Receptor (AdoRA1), ADORA1 (gene 134) (P30542 whole entry, looked up): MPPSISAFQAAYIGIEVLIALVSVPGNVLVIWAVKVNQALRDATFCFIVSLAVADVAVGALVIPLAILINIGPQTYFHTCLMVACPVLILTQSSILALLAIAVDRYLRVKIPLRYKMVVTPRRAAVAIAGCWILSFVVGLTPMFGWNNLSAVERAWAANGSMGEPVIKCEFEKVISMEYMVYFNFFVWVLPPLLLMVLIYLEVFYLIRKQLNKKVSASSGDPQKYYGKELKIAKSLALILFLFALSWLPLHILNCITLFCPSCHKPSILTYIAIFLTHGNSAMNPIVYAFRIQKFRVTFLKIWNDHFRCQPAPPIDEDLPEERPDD
Chain of D(1A) dopamine receptor (Homo sapiens) (P21728 whole entry, looked up): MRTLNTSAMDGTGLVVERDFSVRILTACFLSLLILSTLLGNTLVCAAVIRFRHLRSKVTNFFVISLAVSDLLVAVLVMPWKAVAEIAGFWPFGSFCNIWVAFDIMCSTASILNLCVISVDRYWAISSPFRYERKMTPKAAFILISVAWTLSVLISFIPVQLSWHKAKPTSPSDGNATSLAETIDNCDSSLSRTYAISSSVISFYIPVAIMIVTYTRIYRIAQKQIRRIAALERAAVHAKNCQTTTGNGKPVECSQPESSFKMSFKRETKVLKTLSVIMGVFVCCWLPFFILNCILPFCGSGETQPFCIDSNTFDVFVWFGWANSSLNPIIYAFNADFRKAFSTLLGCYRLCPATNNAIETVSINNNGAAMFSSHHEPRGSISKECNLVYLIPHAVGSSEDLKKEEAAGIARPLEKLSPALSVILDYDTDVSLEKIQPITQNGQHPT
Chain of guinea pig Opioid, Kappa 1 Receptor (OpiateK), OPRK1 (gene 100135587) (P41144 whole entry, looked up): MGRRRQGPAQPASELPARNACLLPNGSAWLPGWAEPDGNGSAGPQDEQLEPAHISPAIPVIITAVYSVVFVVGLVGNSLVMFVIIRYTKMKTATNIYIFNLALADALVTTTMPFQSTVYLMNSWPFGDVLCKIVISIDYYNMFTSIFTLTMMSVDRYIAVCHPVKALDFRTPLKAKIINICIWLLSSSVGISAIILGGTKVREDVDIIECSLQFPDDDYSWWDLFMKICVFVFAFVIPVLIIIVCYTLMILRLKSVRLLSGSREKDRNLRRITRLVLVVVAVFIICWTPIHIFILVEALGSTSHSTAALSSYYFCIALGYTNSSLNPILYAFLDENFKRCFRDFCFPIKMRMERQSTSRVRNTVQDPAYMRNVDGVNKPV
Chain of guinea pig Leukotriene D4 Receptor (LTD4), CYSLTR1 (gene 100135514) (Q2NNR5 whole entry, looked up): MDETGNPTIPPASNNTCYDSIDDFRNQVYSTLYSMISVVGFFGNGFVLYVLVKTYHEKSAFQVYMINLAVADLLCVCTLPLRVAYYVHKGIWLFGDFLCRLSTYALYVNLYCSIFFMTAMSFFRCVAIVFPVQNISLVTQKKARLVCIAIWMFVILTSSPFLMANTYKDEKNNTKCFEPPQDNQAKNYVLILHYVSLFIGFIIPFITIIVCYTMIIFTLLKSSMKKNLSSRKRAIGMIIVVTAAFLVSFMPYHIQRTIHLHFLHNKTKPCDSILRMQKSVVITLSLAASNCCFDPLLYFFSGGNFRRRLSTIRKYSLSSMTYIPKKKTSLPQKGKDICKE
Chain of human Adrenergic, Beta 3 Receptor (Adrb3), ADRB3 (gene 155) (P13945 whole entry, looked up): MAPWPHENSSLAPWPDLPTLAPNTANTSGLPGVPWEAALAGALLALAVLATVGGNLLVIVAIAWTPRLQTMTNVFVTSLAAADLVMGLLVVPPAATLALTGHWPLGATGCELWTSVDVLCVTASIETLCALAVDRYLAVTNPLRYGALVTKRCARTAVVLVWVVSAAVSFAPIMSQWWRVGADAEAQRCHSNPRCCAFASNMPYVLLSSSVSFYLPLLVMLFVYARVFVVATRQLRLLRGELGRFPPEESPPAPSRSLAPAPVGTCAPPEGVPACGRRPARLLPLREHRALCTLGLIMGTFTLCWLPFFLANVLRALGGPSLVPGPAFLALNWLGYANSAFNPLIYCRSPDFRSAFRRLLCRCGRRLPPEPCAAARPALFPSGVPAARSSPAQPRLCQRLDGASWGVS
Chain of Adenosine receptor A1 (Bos taurus) (P28190 whole entry, looked up): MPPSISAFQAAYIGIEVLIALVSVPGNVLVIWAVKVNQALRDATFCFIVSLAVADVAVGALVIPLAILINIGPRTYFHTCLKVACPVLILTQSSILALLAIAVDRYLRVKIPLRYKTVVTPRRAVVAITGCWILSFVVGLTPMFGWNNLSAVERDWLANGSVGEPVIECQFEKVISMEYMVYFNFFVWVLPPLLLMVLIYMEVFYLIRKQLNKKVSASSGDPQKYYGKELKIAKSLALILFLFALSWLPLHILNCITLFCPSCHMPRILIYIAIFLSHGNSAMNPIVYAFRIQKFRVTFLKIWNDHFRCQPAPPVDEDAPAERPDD
Chain of human Adrenergic, Beta 1 Receptor (Adrb1), ADRB1 (gene 153) (P08588 whole entry, looked up): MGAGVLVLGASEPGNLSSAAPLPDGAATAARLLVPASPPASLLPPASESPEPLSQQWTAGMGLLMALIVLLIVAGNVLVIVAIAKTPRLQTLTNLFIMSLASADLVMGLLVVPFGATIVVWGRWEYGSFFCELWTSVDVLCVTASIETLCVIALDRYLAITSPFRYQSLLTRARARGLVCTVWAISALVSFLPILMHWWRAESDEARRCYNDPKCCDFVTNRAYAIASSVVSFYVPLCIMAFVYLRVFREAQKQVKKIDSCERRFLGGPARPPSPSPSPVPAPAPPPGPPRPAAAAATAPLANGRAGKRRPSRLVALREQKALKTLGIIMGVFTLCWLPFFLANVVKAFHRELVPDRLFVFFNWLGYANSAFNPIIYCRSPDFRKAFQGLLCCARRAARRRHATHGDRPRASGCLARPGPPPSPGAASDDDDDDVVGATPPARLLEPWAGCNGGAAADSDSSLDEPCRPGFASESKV
Chain of rat Monoamine Oxidase, MAO-B, Peripheral (MAOBP), Maob (gene 25750) (P19643 whole entry, looked up): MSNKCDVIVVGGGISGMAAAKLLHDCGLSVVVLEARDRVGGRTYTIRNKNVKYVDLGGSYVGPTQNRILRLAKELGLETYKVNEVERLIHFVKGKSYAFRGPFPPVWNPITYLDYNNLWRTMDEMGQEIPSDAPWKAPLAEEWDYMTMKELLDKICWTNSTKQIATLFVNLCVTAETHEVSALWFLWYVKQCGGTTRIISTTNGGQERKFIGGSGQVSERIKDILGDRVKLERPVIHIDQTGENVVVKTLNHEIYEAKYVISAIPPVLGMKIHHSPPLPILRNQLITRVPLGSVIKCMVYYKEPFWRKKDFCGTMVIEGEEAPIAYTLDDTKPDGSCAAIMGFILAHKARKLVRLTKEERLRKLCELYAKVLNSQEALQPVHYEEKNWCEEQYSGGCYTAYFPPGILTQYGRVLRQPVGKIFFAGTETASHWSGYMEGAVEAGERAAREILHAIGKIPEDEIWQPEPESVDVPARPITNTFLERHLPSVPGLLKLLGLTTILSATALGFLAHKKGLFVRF
Chain of human Serotonin, 5-Hydroxytryptamine Receptor 5A (5HT5A), HTR5A (gene 3361) (P47898 whole entry, looked up): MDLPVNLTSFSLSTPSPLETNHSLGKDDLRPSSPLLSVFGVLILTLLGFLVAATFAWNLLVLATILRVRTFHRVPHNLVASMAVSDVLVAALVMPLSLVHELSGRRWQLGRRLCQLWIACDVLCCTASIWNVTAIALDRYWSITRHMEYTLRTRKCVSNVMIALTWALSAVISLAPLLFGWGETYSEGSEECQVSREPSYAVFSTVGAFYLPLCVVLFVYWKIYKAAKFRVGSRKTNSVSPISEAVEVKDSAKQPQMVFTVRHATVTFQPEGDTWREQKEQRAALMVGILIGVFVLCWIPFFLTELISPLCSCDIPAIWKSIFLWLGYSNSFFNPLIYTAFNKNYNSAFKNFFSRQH

In the case of `CC(C)(C)c1cc([N+](=O)[O-])cc(C(C)(C)C)c1O`, the result in test [1] was inactive.
The term AC50 denotes the concentration giving half of the maximal activity seen. For the compound `Oc1cc(Cl)c(Cl)cc1Cl`, the AC50 was 17.7 µM (active) in test [2] and 16.5 µM (active) in test [3].
`Cc1ccc(OP(=O)(Oc2ccc(C)cc2C)Oc2ccc(C)cc2C)c(C)c1`: the AC50 in test [1] was 14.3 µM (active).
With `CC(C)(C)c1ccccc1O`, the compound was classed as inactive in [4].
In the case of `CCOC(=O)CC(=O)CCl`, the result in [5] was inactive.
`O=S(=O)(C(Cl)(Cl)Cl)C(Cl)(Cl)Cl`: the AC50 in test [1] is 13.8 µM (active).
Consider `O=[N+]([O-])c1ccc(Nc2ccccc2)cc1`, for which, in test [1], the AC50 is 8.91 µM (active).
As to `O=C(O)C1(c2ccc3c(c2)OC[C@H](Cc2ccc(-c4ccccc4)cc2)[C@H]3O)CCCC1`, the values for the AC50 in test [6] and in test [8] were 0.00229 µM (active) and 25 µM (active), respectively. The compound was classed as inactive in test [5], in test [7] and in [9].
As to `CCN(N=O)C(N)=O`, the compound was called inactive in test [5].
For `OC(Cc1ccccc1Cl)(Cn1[nH]cnc1=S)C1(Cl)CC1` (stereo not given), the compound was called inactive in test [1].
For `Cc1cc(C(C)(C)c2ccc(O)c(C)c2)ccc1O`, the AC50 in test [10] was 8.39 µM (active). Also, in test [11], the compound was called inactive.
For the compound `Cc1cccc(OP(=O)(Oc2cccc(C)c2)Oc2cccc(C)c2)c1`, the compound was classed as inactive in test [11].
Take `N#Cc1ccccc1N`: the call in [1] was inactive.
As to `Nc1c(Oc2ccccc2)cc(O)c2c1C(=O)c1ccccc1C2=O`, in test [12], the compound was called inactive.
As for `N#Cc1cccnc1`, the compound was classed as inactive in [13].
Turning to `O=c1oc2ccccc2c(O)c1C(CC(O)c1ccc(-c2ccc(Br)cc2)cc1)c1ccccc1` (stereo not given), the half-maximal activity concentration (AC50) in test [5] is 9.92 µM (active); in [10], 23.9 µM (active). In addition, in test [12], the call was inactive.
`Cc1ccccc1OP(=O)(Oc1ccccc1C)Oc1ccccc1C`: in test [10], the call was inactive.
Take `O=C1C=CC(=O)c2ccccc21`: the results for the concentration at half-maximal activity (AC50) in [3], in test [12] and in test [1] were 25 µM (active), 37.8 µM (active) and 4.98 µM (active), respectively.
For `[Cl][Sn]([c]1ccccc1)([c]1ccccc1)[c]1ccccc1`, the outcome in test [11] was inactive. Also, the half-maximal activity concentration (AC50) in test [1] is 0.6 µM (active).
